Assay results reported in PubChem BioAssay (NCATS).
Inconclusive results are not listed. The source made the active and inactive calls. Calls follow the shape of the dose curve; as a rule, active = well fitted curve in the direction sought with a large enough effect; inconclusive = small, poorly fitted or top-dose-only effect, or another doubt; inactive = no such curve, though single readings can be large; an effect the other way counts as inactive or inconclusive.

How the values were obtained:
[1] = qHTS of pediatric cancer cell lines to identify multiple opportunities for drug repurposing: Confirmatory screen for NB1643 cells (AID 1347109); also: nearly all actives have a fitted effect of over 45% in size; also: potency is read from the fitted curve at half-maximal effect
Outline: (§1)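 Cells (500-1,000/well) rested 5 h, then received compounds for 48 h; metabolically active cells were measured by CellTiter-Glo luminescence. Final concentrations spanned up to 46 µM (MIPE, 11-point) or 0.59 nM-46 µM (NPC, 8-point) in primary screens, 11-point in follow-ups.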

[2] = qHTS of pediatric cancer cell lines to identify multiple opportunities for drug repurposing: Confirmatory screen for A673 cells (AID 1347110);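 also: cells exposed to compound for 48 h before the viability read; nearly all actives have a fitted effect of over 65% in size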; also: potency is read from the fitted curve at half-maximal effect
Outline: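 Cells plated at 500-1,000/well were treated five hours later with multi-point dilutions up to 46 µM final. After two days, CellTiter-Glo was added and luminescence read.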

[3] = qHTS of pediatric cancer cell lines to identify multiple opportunities for drug repurposing: Confirmatory screen for SK-N-MC cells (AID 1347111);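 also: cells exposed to compound for 48 h before the readout; nearly all actives have a fitted effect of over 70% in size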; also: potency is read from the fitted curve at half-maximal effect
Outline: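 Seed 500-1,000 cells/well; rest 5 h at 37 degrees C. Pin-transfer compounds, 11-point titration. Incubate 48 h. Add CellTiter-Glo, 15 min RT, read luminescence.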

[4] = qHTS of pediatric cancer cell lines to identify multiple opportunities for drug repurposing: Confirmatory screen for BT-12 cells (AID 1347112); also: potency is read from the fitted curve at half-maximal effect;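 also: viability read after 48 h of compound exposure; nearly all actives have a fitted effect of over 55% in size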
Outline: as §1

[5] = qHTS of pediatric cancer cell lines to identify multiple opportunities for drug repurposing: Confirmatory screen for LAN-5 cells (AID 1347113); also: nearly all actives have a fitted effect of over 65% in size; also: potency is read from the fitted curve at half-maximal effect
Outline: as §1

[6] = qHTS of pediatric cancer cell lines to identify multiple opportunities for drug repurposing: Confirmatory screen for NB-EBc1 cells (AID 1347115);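 also: cells exposed to compound for 48 h before the viability read; nearly all actives have a fitted effect of over 45% in size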
Outline: as §1

[7] = qHTS of pediatric cancer cell lines to identify multiple opportunities for drug repurposing: Confirmatory screen for BT-37 cells (AID 1347117); also: nearly all actives have a fitted effect of over 55% in size; also: potency is read from the fitted curve at half-maximal effect
Outline: as §1

[8] = qHTS of pediatric cancer cell lines to identify multiple opportunities for drug repurposing: Confirmatory screen for TC32 cells (AID 1347118);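 also: cells exposed to compound for 48 h before the read; nearly all actives have a fitted effect of over 65% in size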; also: potency is read from the fitted curve at half-maximal effect
Outline: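 qHTS, TC32, 48 h drug treatment, CellTiter-Glo luminescence as a proxy for metabolically active cells; primary top concentration 46 µM (MIPE 11-pt, NPC 8-pt); confirmatory 11-pt.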

[9] = qHTS of pediatric cancer cell lines to identify multiple opportunities for drug repurposing: Confirmatory screen for MG 63 (6-TG R) cells (AID 1347119); also: nearly all actives have a fitted effect of over 55% in size; also: potency is read from the fitted curve at half-maximal effect
Outline: as §1

[10] = qHTS of pediatric cancer cell lines to identify multiple opportunities for drug repurposing: Confirmatory screen for control Hh wild type fibroblast cells (AID 1347121); also: nearly all actives have a fitted effect of over 70% in size; also: potency is read from the fitted curve at half-maximal effect
Outline: as §1

[11] = qHTS of pediatric cancer cell lines to identify multiple opportunities for drug repurposing: Confirmatory screen for U-2 OS cells (AID 1347122); also: nearly all actives have a fitted effect of over 65% in size; also: potency is read from the fitted curve at half-maximal effect
Outline: as §1

[12] = qHTS of pediatric cancer cell lines to identify multiple opportunities for drug repurposing: Confirmatory screen for Rh41 cells (AID 1347123);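 also: 48 h compound exposure; nearly all actives have a fitted effect of over 60% in size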; also: potency is read from the fitted curve at half-maximal effect
Outline: as §1

[13] = qHTS of pediatric cancer cell lines to identify multiple opportunities for drug repurposing: Confirmatory screen for RD cells (AID 1347124)
Outline: as §1

[14] = qHTS of pediatric cancer cell lines to identify multiple opportunities for drug repurposing: Confirmatory screen for Rh18 cells (AID 1347125); also: nearly all actives have a fitted effect of over 55% in size
Outline: as §1

[15] = qHTS of pediatric cancer cell lines to identify multiple opportunities for drug repurposing: Confirmatory screen for Rh30 cells (AID 1347126); also: nearly all actives have a fitted effect of over 55% in size; also: potency is read from the fitted curve at half-maximal effect
Outline: as §1

[16] = qHTS of pediatric cancer cell lines to identify multiple opportunities for drug repurposing: Confirmatory screen for OHS-50 cells (AID 1347128); also: potency is read from the fitted curve at half-maximal effect
Outline: as §1

[17] = qHTS of pediatric cancer cell lines to identify multiple opportunities for drug repurposing: Confirmatory screen for SK-N-SH cells (AID 1347129);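 also: cells exposed to compound for 48 h before viability read; nearly all actives have a fitted effect of over 60% in size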; also: potency is read from the fitted curve at half-maximal effect
Outline: as §1

[18] = qHTS of pediatric cancer cell lines to identify multiple opportunities for drug repurposing: Confirmatory screen for SJ-GBM2 cells (AID 1347116); also: nearly all actives have a fitted effect of over 60% in size; also: potency is read from the fitted curve at half-maximal effect
Outline: (§2)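 Viability measured as metabolically active cells via CellTiter-Glo luminescence following 48 hours of compound exposure, 11-point dilutions in confirmatory testing. 500-1,000 cells/well plated 5 hours before dosing; controls were DMSO and 2.3 µM bortezomib.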

[19] = qHTS of pediatric cancer cell lines to identify multiple opportunities for drug repurposing: Confirmatory screen for Saos-2 cells (AID 1347127); also: nearly all actives have a fitted effect of over 60% in size; also: potency is read from the fitted curve at half-maximal effect
Outline: as §1

[20] = qHTS of pediatric cancer cell lines to identify multiple opportunities for drug repurposing: Confirmatory screen for DAOY cells (AID 1347114); also: nearly all actives have a fitted effect of over 65% in size
Outline: as §2

Measured: Potency

CC1=C(CC(=O)O)c2cc(F)ccc2C1=Cc1ccc(S(C)=O)cc1 (centres undefined)
not listed: [18] | [19] | [20]
inactive: all other assays above

Cc1cnc(-c2cc(N3CCN(C(=O)CCS(C)(=O)=O)CC3)ncc2Cl)c(C)c1
active: [7] 29.3 µM
not listed: [12] | [18] | [19] | [20]
inactive: all other assays above

C[C@@H]1O[C@@H](O[C@H]2CC[C@@]3(C)[C@H](CC[C@@H]4[C@H]3C[C@@H](O)[C@]3(C)[C@@H](C5=CC(=O)OC5)CC[C@]43O)C2)C[C@H](O)[C@@H]1O[C@H]1C[C@H](O)[C@H](O[C@H]2C[C@H](O)[C@@H](O)[C@@H](C)O2)[C@H](C)O1 (stereo in doubt)
active: [1] 0.339 µM | [2] 0.427 µM | [3] 0.269 µM | [4] 0.17 µM | [5] 0.302 µM | [18] 0.302 µM | [7] 0.0955 µM | [8] 0.17 µM | [12] 0.107 µM | [15] 0.339 µM | [19] 1.91 µM | [17] 0.215 µM
inactive: [16]

C=C1[C@H](n2cnc3c(=O)[nH]c(N)nc32)C[C@H](O)[C@H]1CO
active: [3] 7.37 µM | [8] 8.27 µM
not listed: [9] | [18] | [19]
inactive: all other assays above

COc1ccc2c(c1)c(C1=C(c3c[nH]c4ccccc34)C(=O)NC1=O)cn2CCCN(C)C
inactive: [10] | [14] | [19]
active: [1] 20.8 µM | [3] 8.27 µM | [5] 16.5 µM | [7] 23.3 µM | [8] 23.3 µM | [12] 20.8 µM | [15] 2.33 µM | [16] 23.3 µM | [17] 16.6 µM

Cc1cccc(-c2[nH]c(C(C)(C)C)nc2-c2ccc3c(c2)OCO3)n1
inactive: [14]
active: [2] 13.1 µM | [3] 7.37 µM | [4] 11.7 µM | [5] 2.61 µM | [7] 8.27 µM | [8] 7.37 µM | [10] 8.27 µM

CC(C)C[C@@H](C(=O)N[C@H](C(=O)OC1CCCC1)c1ccccc1)[C@H](O)C(=O)NO
active: [1] 20.8 µM | [3] 20.8 µM | [8] 23.3 µM | [9] 20.8 µM | [12] 11.7 µM
inactive: [4] | [6] | [10] | [14]

Cc1ccccc1-n1c(Cn2nc(-c3cccc(O)c3)c3c(N)ncnc32)nc2cccc(C)c2c1=O
active: [2] 7.37 µM | [15] 13.1 µM
inactive: [1] | [4] | [5] | [8] | [10] | [14] | [16] | [17]

CC1=C[C@@H]2[C@@H]([C@@H](O)C[C@@]3(C)[C@H]2C[C@@H](C)[C@]3(O)C(=O)CO)[C@@]2(C)Cc3cnn(-c4ccccc4)c3C=C12
inactive: [4] | [10] | [11] | [14] | [15]
active: [2] 23.3 µM | [3] 9.27 µM | [8] 10.4 µM | [12] 23.3 µM

Cc1c(C(=O)Nc2ccc(N3C[C@@H](C)O[C@@H](C)C3)nc2)cccc1-c1ccc(OC(F)(F)F)cc1
inactive: [1] | [5] | [6] | [18] | [10] | [13] | [14] | [17]
active: [11] 18.5 µM | [12] 16.5 µM

CC(=O)N1CCN(c2ccc(OCc3nn(C)c(C)c3-c3cccc4c(CCCOc5cc(C)c(Cl)c(C)c5)c(C(=O)O)n(Cc5cccnc5)c34)cc2)CC1
active: [2] 18.5 µM
inactive: [1] | [4] | [5] | [10] | [11] | [13] | [14] | [15] | [17]

CCC(C)SSc1ncc[nH]1 (centres undefined)
active: [1] 18.5 µM | [3] 8.27 µM | [4] 23.3 µM | [5] 13.1 µM | [8] 13.1 µM | [12] 9.27 µM | [17] 16.6 µM
inactive: [10]

CCN(CCO)CCCOc1ccc2c(Nc3cc(CC(=O)Nc4cccc(F)c4)[nH]n3)ncnc2c1
active: [2] 10.4 µM | [3] 0.104 µM | [8] 0.0414 µM
inactive: [4] | [20] | [6] | [18] | [10] | [11] | [13] | [14] | [15]

Cc1cc(CS(=O)(=O)c2ccccc2)cc(OCc2ccc(CN3CCC[C@H]3CO)cc2)c1
active: [12] 16.5 µM
inactive: [1] | [6] | [18] | [10] | [13] | [15] | [19]
